The values that follow come from PubChem BioAssay.

This assay can be described thus: JC-1 mitochondrial signal, unstimulated myeloma cells – cell-based, JC-1 fluorescence, RPMI8226, 24 h, 100 nL compound, profiling panel (AID 1169). Further: test concentration not given here. As to conditions: JC-1 mitochondrial potential fluorescence, higher = more signal.
For `CCCCCCc1nc(C2CC2)cc2c1[Si](C(C)C)(C(C)C)OC2`, the z-score is -0.651.
`COc1ccc([Si](C)(C)[C@H]2[C@H](CCO)O[C@@]3(C(=O)N(Cc4cccc(N5C(=O)COc6ccccc65)c4)c4ccccc43)[C@@H]2C)cc1` displayed a z-score of -1.05.
`C=C(/C(=C/C[C@H](OC(=O)c1ccncc1)c1ccc(CO)o1)c1cc(C(=O)OC)ccc1OC)C(C)C` returned a z-score of -0.324.
The result for `COC(=O)[C@@]1(Cc2ccccc2N=[N+]=[N-])N=C(c2ccc(OCCCO)cc2)O[C@H]1c1ccccc1N=[N+]=[N-]` reads -1.13; that for `O=C1O[C@H](c2ccccc2)[C@H](c2ccccc2)N2[C@H]1[C@@H](C(=O)Nc1nc3ccccc3s1)[C@]1(C(=O)Nc3ccccc31)[C@H]2c1ccc(OCCO)cc1`, -1.07.
As for `C=CCC(OC(C)=O)[C@@H]1[C@@H](N(Cc2cc3ccccc3o2)C(=O)c2ccc(C)cc2)c2cc(OCCCO)ccc2N1C(=O)Cc1ccc(OC)cc1` (some centres undefined), the figure is 0.83; as for `C[C@@H]1ON(c2ccc(C(=O)OC(C)(C)C)cc2)[C@H](c2ccc(O)cc2)[C@H]1C(=O)N1C(=O)OC[C@H]1Cc1ccccc1`, -0.877.
In the case of `C=CCNC(=O)[C@H]1[C@@H]2C(=O)O[C@@H](c3ccccc3)[C@@H](c3ccccc3)N2[C@@H](c2ccc(O)cc2)[C@]12C(=O)Nc1ccc(C#CC3(O)CCCCCC3)cc12`, the z-score is -1.25.
In turn, `CCCC[C@@H]1C[C@H]1[C@@H](NC(=O)Cc1ccccc1)c1ccc(-c2ccccc2)cc1` returned a z-score of 0.043.
For the compound `C=C(COC)/C(=C/C[C@H](OC(=O)c1ccncc1)c1ccccc1OCCO)c1cnc2ccccc2c1`, the z-score is -0.32.
`[N-]=[N+]=Nc1ccccc1[C@@H]1OC(c2ccc(OCCCO)cc2)=N[C@]1(Cc1ccccc1)C(=O)NCC(O)CO` (some centres undefined): the z-score is -1.15.
In turn, `CC(C)N1CC=CC23O[C@@H]4C=CCOC(=O)[C@@H]4[C@H]2C(=O)N(CCCO)[C@@H]3C1=O` (some centres undefined) gave a z-score of 0.354.
For the compound `CC(c1ccccc1)C(O)C1C=CC2C(=O)N(c3ccccc3)C(=O)C2N1Nc1ccc([N+](=O)[O-])cc1` (centres undefined), the z-score was -1.03.
With `CC(C)C(CO)N1C(=O)[C@@H]2C3C(=O)OCCC/C=C\[C@H]3OC23C=CCN(C(C)(C)C)C(=O)[C@@H]13` (some centres undefined), the z-score is 0.0508.
As for `COCCCNC(=O)[C@@]1(Cc2ccccc2N=[N+]=[N-])N=C(c2ccc(OCCCO)cc2)O[C@H]1c1ccccc1`, the figure is -1.03; as for `CN1C(=O)C2C=CC(C(O)c3ccc(F)cc3)N(Nc3ccccc3)C2C1=O` (centres undefined), 0.663.
Turning to `COCCOC(=O)N1C(=O)[C@@]2(c3cc(C#CC4=CCCCC4)ccc31)[C@H](c1ccc(OCCO)cc1)N1[C@H](c3ccccc3)[C@H](c3ccccc3)OC(=O)[C@H]1[C@@H]2C(=O)NC[C@H](O)c1ccccc1`, the z-score is -0.784.
Compound `COC(=O)C1=CC(CCCO)=CC(C2CC2)N(C)C=C1C(=O)OC` (centres undefined) returned a z-score of -0.225.
`O=C(NCC(F)(F)F)[C@@H]1c2ccccc2C(=O)N(Cc2ccc(OC(F)(F)F)cc2)[C@H]1c1ccc(CO)cc1` came in with a z-score of 0.941.
Consider `COc1cccc(/C=C/C=O)c1`, for which the z-score is -0.109.
On to `COC(=O)C(CC#Cc1ccc2c(c1)[C@]1(C(=O)N2)[C@H](c2ccccc2OCCO)N2[C@H](c3ccccc3)[C@H](c3ccccc3)OC(=O)[C@H]2[C@@H]1C(=O)NC[C@H](O)c1ccccc1)C(=O)OC`, for which the z-score was -1.11.
For `CC(C)OC(=O)C=C1C[C@@H](c2ccc(C(F)(F)F)cc2)O[C@@H](c2ccc(C(F)(F)F)cc2)O1`, the z-score is -0.478.
Compound `CN(C)C(=O)[C@@]1(Cc2ccccc2CN=[N+]=[N-])N=C(c2ccc(OCCCO)cc2)O[C@H]1c1ccccc1CN=[N+]=[N-]` registered a z-score of -1.12.
`CCCNC(=O)[C@@]1(c2ccc([N+](=O)[O-])cc2)CC(=O)N(C2CCCCC2)[C@@H]1c1ccc(CO)cc1`: the z-score is -0.506.
The result for `CC(C)N1C(=O)C[C@@](C(=O)NCCCN(C)C)(c2ccc([N+](=O)[O-])cc2)[C@H]1c1ccc(CO)cc1` reads 0.701.
Regarding `O=C1N(Cc2ccccc2)Cc2ccccc2[C@@H]2OC(c3ccc(OCCCO)cc3)=N[C@]12CCS(=O)(=O)c1ccccc1`, the z-score was -1.14.
The compound `COC(=O)[C@@]1(Cc2ccc(OC)cc2)[C@@H]2C(=CC(=O)[C@H]2CC(=O)C(=O)N(C)C)CN1C(=O)c1ccccc1` gave a z-score of -0.843.
Consider `COc1ccc([Si](C)(C)[C@@H]2[C@@H](CC(=O)N3Cc4ccccc4C[C@H]3CO)O[C@]3(C(=O)N(C)c4ccccc43)[C@H]2C)cc1`, for which the z-score is -1.14.
The compound `C=C[C@@H](COC(C)=O)N(C(=O)OC(C)(C)C)S(=O)(=O)c1ccc(Br)cc1` displayed a z-score of -0.212.
